PubChem BioAssay AID1259422 (The Scripps Research Institute Molecular Screening Center, 2018)
Where “and” joins values, the source holds several entries; their conditions need not be identical. Equal entries are not always repeated. Hit rate of the full screen: of about 640,000 compounds, about 9,300 (1.5%) were called active. The full list was thinned out, with actives kept by preference. A number with no mark means an inactive call. Cut-off read from the data, not from the text of the source: active = inhibition above about 32%; inactive = the rest.

assay: TEAD-YAP interaction inhibition, primary screen, TEAD-YAP interaction inhibitor project, luminescence, HEK-TIYL cells (AID 1259422); details: TEAD-Gal4/YAP UAS-luciferase luminescence, at 9.12 µM, stronger effect = higher value;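 note: 0% = median of test compound wells and 100% = reference inhibitor wells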

SMILES	inhibition
Cc1cc(OCc2nc(SCC(=O)N(C)C)n[nH]2)ccc1Cl	-1.92%
COc1ccc(-n2ncc3c(N4CCCC(C)C4)ncnc32)cc1 (stereo not drawn)	94.8% (active)
Nc1c(C(=O)Nc2cccc(C(=O)O)c2)sc2nc3c(cc12)CCCCC3	-17.2%
CCC(CO)Nc1ccc2ncc(-c3ccccc3)n2n1 (stereo not drawn)	33.7% (active)
COc1ccc(-c2cn3c4ccccc4n(N)c3n2)cc1	90% (active)
CCc1ccc(N/C(SCc2cccc([N+](=O)[O-])c2)=C(/C#N)C(=O)NCc2ccco2)cc1	-0.35%
COc1cccc(-c2ccccc2NC(=O)C2CCN(Cc3ccccn3)CC2)c1	10.6%
O=C(c1cn2c(n1)sc1ccccc12)N1CCCC1	37.1% (active)
Clc1ccccc1OCc1nn2c(Cc3ccccc3)nnc2s1	-7.7%
COC(=O)C1=C(C)NC2=C(C(=O)c3ccccc32)C1c1ccc(OC)cc1 (stereo not drawn)	-0.11%
Cc1ccc(-c2nc(-c3ccccc3Cl)no2)cc1	-58.6%
c1ccc2oc(=Nc3cccc4ccccc34)c(-c3nc4ccccc4[nH]3)cc2c1	41.4% (active)
CN(C)c1cc(F)cc(-c2ccnc(Nc3ccc(-n4cnc(N5CCOCC5)n4)cc3)n2)c1	-6.66%
Cc1nn(C)c(C)c1-c1cncc(C(=O)NCc2cccc(C(F)(F)F)c2)c1	-3.32%
Cc1cc(Nc2ccccc2Cl)n2nc(C)nc2n1	-1.89%
CCN1/C(=C/c2ccc3cc(C)ccc3[n+]2CC)Sc2ccc(-c3ccccc3)cc21	88.8% (active)
OC1CCN(c2ccnc3c(-c4cccc(C(F)(F)F)c4)cnn23)CC1	10%
COc1ccc(CCNc2ncnc3nc(Nc4ccc(N5CCOCC5)cc4)[nH]c23)cc1	20.2%
CSc1nnc2c(n1)OC(c1ccc(N(C)C)cc1)Nc1ccc(Br)cc1-2 (stereo not drawn)	-2.24%
CN1N=C(C(F)(F)F)/C(=N/OC(=O)c2ccc(Cl)cc2Cl)C1=O	6.23%
Clc1ccc(-n2ncc3c(NC4CCCCC4)ncnc32)cc1	10.8%
CCn1c(COc2ccccc2OC)nnc1SCC(=O)NC	4.57%
COc1ccccc1C(=O)Nc1nc(-c2ccccc2)c(C)s1	-3.33%
C=CCNc1c(C)c(C)nc2cc(-c3ccc(OC)c(OC)c3)nn12	-14.7%

SMILES	inhibition
Cc1cc(N2CCN(c3ccccn3)CC2)nc2c(C)cccc12	2.36%
COc1ccc(/C=C2/N=C(c3cccc4ccccc34)OC2=O)c(OC)c1OC	-1.88%
C(/C=C/c1ccccc1)=Nc1ccc(N2CCOCC2)cc1	18.8%
Cc1ccsc1C(=O)NCC1CCC2(CCN(C(=O)c3ccc(F)cc3)CC2)O1 (stereo not drawn)	-0.6%
CCOCCOC(=O)C1=C(C)NC2=C(C(=O)CC(c3cccs3)C2)C1c1ccc(OC(C)=O)cc1 (stereo not drawn)	7.32%
Cc1nc(NC(=O)c2ccc(C(C)(C)C)cc2)sc1C(=O)N1CCOCC1	13.1%
CCOc1cc(/C=C(\C#N)c2nc3ncc(Br)cc3[nH]2)ccc1O	-0.3%
CC(=O)Nc1ccc(Nc2nc(Nc3cnccn3)nc3c2ncn3-c2ccccc2)cc1	49.2% (active)
COc1ccc(-n2cc(C(=O)N3CCN(c4cccc(Cl)c4)CC3)c3ccccc3c2=O)cc1	0.04%
COCc1cc(C(C)=O)ccc1OCC(=O)c1cc(C)n(-c2ccc(F)cc2)c1C	-1.2%
O=C(NNS(=O)(=O)c1cccc(Cl)c1Cl)C12CC3CC(CC(C3)C1)C2	-2.41%
CC1=C(C(=O)OCc2ccccc2)C(c2cccc(I)c2)C2=C(CC(C)(C)CC2=O)N1 (stereo not drawn)	6.12%
Cc1occc1C(=O)Nc1ccc(NC(=O)c2ccoc2C)cc1	-68.2%
O=C(NCCc1ccccc1)C1CCC(Cn2c(SCc3ccc(Cl)cc3)nc3ccccc3c2=O)CC1 (stereo not drawn)	6.47%
O=c1oc2ccccc2cc1-c1nnc(-c2ccccc2)o1	-51.9%
O=C(Cn1c(SCC(=O)N2CCCC2)nc2ccccc21)NC1CCCC1	3.72%
N#CC(=C1C(=O)c2ccccc2C1=O)c1nc2ccccc2[nH]1	-10.3%
COc1ccc(Cl)cc1C(=O)N1CCN(c2cccc(Cl)c2)CC1	64% (active)
COc1ccc(-c2cnnn2-c2ccc(-c3csc(N)n3)cc2)cc1	9.88%
COc1ccc(CNC(=O)Nc2ccc(OC)cc2OC)cc1	0.36%
O=C(Nc1ccc(-c2cn3ccccc3n2)cc1)c1ccc(Br)cc1	-5.14%
CCn1c(N=Nc2c(O)[nH]c3ccccc23)nc2c1c(=O)n(C)c(=O)n2C	6.12%
CC[C@]1(O)CC2CN(CCc3c([nH]c4ccccc34)[C@@](C(=O)OC)(c3cc4c(cc3OC)N(C=O)[C@H]3[C@@](O)(C(=O)OC)[C@H](OC(C)=O)[C@]5(CC)C=CCN6CC[C@]43[C@@H]65)C2)C1 (stereo partly drawn)	50.8% (active) and 57.9% (active) and 55.9% (active)
Cc1ccc(N2CCN(c3ncnc4c3cnn4-c3ccccc3)CC2C)cc1 (stereo not drawn)	9.96%
